Source: PubChem BioAssay (Tox21)
Unmarked numbers belong to inactive results. Records with an inconclusive call do not appear. A call without a number means that no potency is given here. The source made the active and inactive calls. Unless noted, calls come from the whole dose curve; as a rule, active = well fitted curve in the direction sought with a large enough effect in the repeat runs; inconclusive = weak or mixed curves; inactive = no such curve, though single readings can be large; an effect the other way counts as inactive or inconclusive.

What was measured:
[1] = qHTS assay to identify small molecule antagonists of the estrogen receptor alpha (ER-alpha) signaling pathway using the BG1 cell line in the presence of 0.1 nM 17-beta-estradiol - cell viability counter screen (AID 1259241); note: nearly all actives have a fitted effect of over 40% in size
Procedure, shortened: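 The cell line endogenously expresses full-length ER-alpha and carries four EREs driving luciferase. Cells are cultured 5 days hormone-free, treated 22 hr with compounds and 0.1 nM estradiol, then viability is read by fluorescence.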

[2] = qHTS assay to identify small molecule antagonists of the androgen receptor (AR) signaling pathway using the MDA cell line in the presence of 0.5 nM R1881 - cell viability counter screen (AID 1259242); note: nearly all actives have a fitted effect of over 45% in size
Procedure, shortened: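 Cells seeded at 3,000/well and allowed 5 hr at 37C, 0% CO2 before compound transfer and R1881 (0.5 nM final) addition; 16 hr later, live-cell protease fluorescence indicated cytotoxicity.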

[3] = molecular target: Androgen receptor (Homo sapiens) (UniProt P10275); assay: qHTS assay to identify small molecule antagonists of the androgen receptor (AR) signaling pathway using the MDA cell line in the presence of 0.5 nM R1881 (AID 1259243); note: nearly all actives have a fitted effect of over 50% in size
Procedure, shortened: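 Luminescence from an AR/GR-responsive MMTV-luciferase construct in MDA-kb2 breast carcinoma cells, read 30 min after ONE-Glo, following 16 hr co-treatment with compounds and 0.5 nM R1881.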

[4] = molecular target: Estrogen receptor (Homo sapiens) (UniProt P03372); assay: qHTS assay to identify small molecule antagonists of the estrogen receptor alpha (ER-alpha) signaling pathway using the BG1 cell line in the presence of 0.1 nM 17-beta-estradiol (AID 1259244); note: nearly all actives have a fitted effect of over 50% in size
Procedure, shortened: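 Luciferase signal from VM7Luc4E2 ERE-reporter cells, co-dosed with test compound and 0.1 nM final 17beta-estradiol for 22 h, read with ONE-Glo.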

[5] = qHTS assay to identify small molecule phospholipidosis (PLD) inducers (AID 1259344; active = well fitted curve in the direction sought with a large enough effect; an effect the other way counts as inactive or inconclusive)
Procedure, shortened: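 After 4 h attachment on collagen I, HepG2 cells were dosed with compound alongside LipidTOX Red, kept 24 h at 37 C, fixed, and imaged for lamellar phospholipid pits.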

[6] = qHTS assay to identify small molecule HDAC inhibitors (AID 1259364);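 note: wild-type HCT-116 cells with endogenous class I/II HDAC activity; top concentration of the series differs between compounds; nearly all actives have a fitted effect of over 45% in size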
Procedure, shortened: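 HCT-116 wt cells, 1,500/well, overnight attach. Compounds (DMSO) 2 h, 37 °C. HDAC-Glo I/II, 30 min RT. Luminescence.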

[7] = qHTS assay to identify small molecule HDAC inhibitors - cell viability counter screen (AID 1259365); note: series mostly up to about 92 µM; nearly all actives have a fitted effect of over 50% in size
Procedure, shortened: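 Viability readout: CellTiter-Glo luminescence. Wild-type HCT-116 cells, 2hr compound treatment following overnight attachment at 37 C.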

[8] = qHTS assay to identify small molecule agonists of the sonic hedgehog signaling (Shh) pathway - cell viability counter screen (AID 1259366); note: nearly all actives have a fitted effect of over 50% in size
Procedure, shortened: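 Viability measured fluorometrically (CellTiter-Fluor, 1hr, 37C) in 3T3 Gli1-Luc reporter cells after 23hr compound exposure within a 24hr incubation at 37C/5% CO2.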

[9] = qHTS assay to identify small molecule antagonists of the sonic hedgehog signaling (Shh) pathway - cell viability counter screen (AID 1259367); note: nearly all actives have a fitted effect of over 55% in size
Procedure, shortened: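 Conditioned medium drove Shh signaling in 3T3 Gli1-Luc cells exposed to compounds at 37C and 5% CO2. Viability was determined from CellTiter-Fluor fluorescence, with reagent incubated 1 hr after 23 hr of treatment.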

[10] = qHTS assay to identify small molecule agonists of the sonic hedgehog signaling (Shh) pathway (AID 1259368; calls by dose curve;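 note: NIH/3T3-derived 3T3Gli1-Luc cells carrying a stable Gli1-driven firefly luciferase reporter; series mostly up to about 92 µM; nearly all actives have a fitted effect of over 15% in size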)
Procedure, shortened: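 Following a 24 hr incubation with DMSO-dissolved compounds at 37 C, 5% CO2, Gli1-Luc NIH/3T3-derived cells received luciferase reagent for 30 min at room temperature prior to luminescence measurement.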

[11] = molecular target: Estrogen receptor beta (Homo sapiens) (UniProt Q92731); assay: qHTS assay to identify small molecule agonists of the estrogen receptor beta (ER-beta) signaling pathway (AID 1259377; active = well fitted activation curve with a large enough effect in the signal ratio in the repeat runs, not every such curve was filed as active; the % refers to the signal ratio)
Procedure, shortened: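 A UAS-controlled beta-lactamase reporter in ER-beta-UAS-bla HEK293T cells reports receptor activation. Compounds act for 16 hr at 37C in 2% charcoal-stripped serum, and a FRET substrate is read by fluorescence after 2 hours.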

[12] = molecular target: Estrogen receptor beta (Homo sapiens) (UniProt Q92731); assay: qHTS assay to identify small molecule antagonists of the estrogen receptor beta (ER-beta) signaling pathway (AID 1259378; active = well fitted inhibition curve with a large enough effect in the signal ratio in the repeat runs, not every such curve was filed as active; the % refers to the signal ratio; note: potency is the fitted concentration of half-maximal effect)
Procedure, shortened: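 ER-beta-UAS-bla HEK293T (GripTite) cells in 2% charcoal-stripped FBS medium were preincubated 6 hr at 37C, dosed with compound, then stimulated with 1 nM E2 (final) for 16 hr; beta-lactamase reporter read by B/G FRET fluorescence after 2 hr substrate loading.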

[13] = qHTS assay to identify small molecule agonists of the androgen receptor (AR) signaling pathway in the presence of an antagonist - cell viability counter screen (AID 1259379);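 note: MDA-kb2 human breast cancer cells carrying an MMTV luciferase reporter; series mostly up to about 92 µM; nearly all actives have a fitted effect of over 25% in size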
Procedure, shortened: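 Each compound was tested at 15 concentrations on MDA-kb2 cells in the presence of 3.0uM nilutamide. Viability was measured by CellTiter-Fluor fluorescence after a 16 hr incubation at 37C in a CO2-free atmosphere.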

[14] = qHTS assay to identify small molecule agonists of the estrogen receptor beta (ER-beta) signaling pathway - cell viability counter screen (AID 1259380); note: nearly all actives have a fitted effect of over 30% in size; note: potency is the fitted concentration of half-maximal effect
Procedure, shortened: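 Compounds dissolved in DMSO were pin-transferred onto ER-beta-UAS-bla HEK293T cells that had settled 6 hr, and exposure ran 16 hr at 37C. Following the reporter read, CellTiter-Glo luminescence after 30 min at room temperature indicated cytotoxicity.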

[15] = molecular target: Androgen receptor (Homo sapiens) (UniProt P10275); assay: qHTS assay to identify small molecule agonists of the androgen receptor (AR) signaling pathway in the presence of an antagonist (AID 1259381; calls by dose curve; note: nearly all actives have a fitted effect of over 15% in size)
Procedure, shortened: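 Plated MDA-kb2 cells (3,000/well) were pre-incubated 5hr, given nilutamide (3.0uM final) or buffer, then dosed with compounds in DMSO at 15 concentrations. Luciferase activity was quantified by luminescence after 16hr at 37C.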

[16] = qHTS assay to identify small molecule antagonists of the estrogen receptor beta (ER-beta) signaling pathway - cell viability counter screen (AID 1259382); note: series mostly up to about 92 µM; nearly all actives have a fitted effect of over 55% in size
Procedure, shortened: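 CellTiter-Glo ATP luminescence measured after the LiveBLAzer read in the same wells; ER-beta-UAS-bla HEK293T cells, 16 hr compound treatment with 1nM 17-beta-estradiol agonist at 37C, 5% CO2.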

[17] = molecular target: Estrogen receptor (Homo sapiens) (UniProt P03372); assay: qHTS assay to identify small molecule agonists of the estrogen receptor alpha (ER-alpha) signaling pathway in the presence of an antagonist (AID 1259383; calls by dose curve; note: top concentration of the series differs between compounds; nearly all actives have a fitted effect of over 15% in size)
Procedure, shortened: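 Luminescent ERE-luciferase reporter, VM7Luc4E2 cells (endogenous ER-alpha); 10.0nM ICI-182,780 final; 15-point compound titration; 22hr at 37C; ONE-Glo, 30min RT.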

[18] = qHTS assay to identify small molecule agonists or antagonists of the thyroid stimulating hormone receptor (TSHR) signaling pathway - wild type cell line counter screen (AID 1259384; calls by dose curve)
Procedure, shortened: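 Wild-type HEK293 cells were plated 18 h at 37 C/5% CO2, pin-dosed with compound plus Ro20-1724 medium, held 30 min at room temperature, then given cAMP-d2 and anti-cAMP-cryptate; fluorescence was read after 1 h. Fifteen concentrations, triplicate.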

[19] = A CellTox Green Cytotoxicity Assay to monitor cytotoxicity in HepG2 cells - 8 hour (AID 1224890); note: nearly all actives have a fitted effect of over 45% in size
Procedure, shortened: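 Cytotoxicity was tracked as dead-cell DNA fluorescence in HepG2 cells treated with test compounds at 37 C; each time-point value comes from one kinetic series spanning 0, 8, 16, 24, 32 and 40 h.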

[20] = qHTS assay to identify small molecule antagonists of the sonic hedgehog signaling (Shh) pathway (AID 1259369; calls by dose curve; note: nearly all actives have a fitted effect of over 45% in size; note: potency is the fitted concentration of half-maximal effect)
Procedure, shortened: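 Read-out is luminescence from a firefly luciferase gene controlled by the Gli1 response element, in 3T3Gli1-Luc cells pre-incubated 4hr then exposed to compounds and conditioned medium for 24hr.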

Sequence of Androgen receptor (Homo sapiens) (P10275 whole entry, looked up): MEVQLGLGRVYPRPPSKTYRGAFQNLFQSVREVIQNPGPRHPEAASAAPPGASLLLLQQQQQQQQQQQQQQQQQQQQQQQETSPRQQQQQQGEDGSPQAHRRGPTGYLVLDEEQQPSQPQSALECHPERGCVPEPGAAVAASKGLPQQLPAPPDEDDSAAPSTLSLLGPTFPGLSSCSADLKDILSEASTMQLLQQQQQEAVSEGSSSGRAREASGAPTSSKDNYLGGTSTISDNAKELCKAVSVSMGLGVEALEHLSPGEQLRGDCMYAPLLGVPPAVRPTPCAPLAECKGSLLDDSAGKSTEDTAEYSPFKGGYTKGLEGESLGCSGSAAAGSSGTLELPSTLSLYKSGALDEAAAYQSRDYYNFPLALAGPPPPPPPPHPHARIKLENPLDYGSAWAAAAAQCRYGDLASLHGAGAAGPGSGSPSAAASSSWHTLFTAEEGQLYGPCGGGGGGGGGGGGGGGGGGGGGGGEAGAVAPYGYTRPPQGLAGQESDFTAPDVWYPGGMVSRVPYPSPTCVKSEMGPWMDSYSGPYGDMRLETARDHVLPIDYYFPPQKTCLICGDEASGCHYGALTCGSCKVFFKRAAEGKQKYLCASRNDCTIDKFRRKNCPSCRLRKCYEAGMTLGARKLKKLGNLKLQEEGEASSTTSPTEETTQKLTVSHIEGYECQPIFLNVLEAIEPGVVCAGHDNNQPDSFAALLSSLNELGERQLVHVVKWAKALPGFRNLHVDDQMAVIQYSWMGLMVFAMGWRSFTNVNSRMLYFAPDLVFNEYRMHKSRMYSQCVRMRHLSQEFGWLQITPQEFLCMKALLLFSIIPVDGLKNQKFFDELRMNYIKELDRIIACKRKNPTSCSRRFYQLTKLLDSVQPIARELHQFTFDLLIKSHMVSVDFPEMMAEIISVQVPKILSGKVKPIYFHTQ
Sequence of Estrogen receptor (Homo sapiens) (P03372 whole entry, looked up): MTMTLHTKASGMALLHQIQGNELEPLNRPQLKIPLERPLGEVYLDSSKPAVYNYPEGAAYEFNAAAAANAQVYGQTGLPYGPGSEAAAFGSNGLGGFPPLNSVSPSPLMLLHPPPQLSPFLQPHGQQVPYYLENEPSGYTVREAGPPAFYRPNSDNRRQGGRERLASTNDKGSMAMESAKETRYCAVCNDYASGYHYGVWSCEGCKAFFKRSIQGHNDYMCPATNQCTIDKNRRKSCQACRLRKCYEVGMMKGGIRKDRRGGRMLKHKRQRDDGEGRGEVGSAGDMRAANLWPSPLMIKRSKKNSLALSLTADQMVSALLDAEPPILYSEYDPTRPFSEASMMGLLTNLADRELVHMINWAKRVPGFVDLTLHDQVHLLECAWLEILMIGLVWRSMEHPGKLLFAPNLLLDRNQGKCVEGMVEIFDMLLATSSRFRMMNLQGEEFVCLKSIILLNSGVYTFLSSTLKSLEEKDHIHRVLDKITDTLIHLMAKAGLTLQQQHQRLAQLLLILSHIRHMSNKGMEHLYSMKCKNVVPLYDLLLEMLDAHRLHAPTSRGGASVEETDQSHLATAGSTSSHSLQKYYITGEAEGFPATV
Sequence of Estrogen receptor beta (Homo sapiens) (Q92731 whole entry, looked up): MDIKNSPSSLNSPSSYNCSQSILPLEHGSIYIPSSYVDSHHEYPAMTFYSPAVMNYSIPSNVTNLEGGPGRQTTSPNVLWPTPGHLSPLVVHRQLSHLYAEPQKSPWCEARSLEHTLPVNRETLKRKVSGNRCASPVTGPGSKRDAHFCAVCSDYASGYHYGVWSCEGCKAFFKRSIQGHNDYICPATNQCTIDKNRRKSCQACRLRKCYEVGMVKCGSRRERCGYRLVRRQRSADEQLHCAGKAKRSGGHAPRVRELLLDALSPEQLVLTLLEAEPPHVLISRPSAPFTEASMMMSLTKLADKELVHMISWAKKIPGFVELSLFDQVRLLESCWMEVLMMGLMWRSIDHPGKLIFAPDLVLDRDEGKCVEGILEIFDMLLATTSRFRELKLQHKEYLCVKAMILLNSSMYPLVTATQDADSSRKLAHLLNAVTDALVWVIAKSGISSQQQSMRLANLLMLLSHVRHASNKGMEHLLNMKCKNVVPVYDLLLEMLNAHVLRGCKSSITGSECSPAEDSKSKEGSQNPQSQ

Compound	outcome [1]	outcome [2]	Potency [3]	outcome [4]	Potency [5]	Potency [6]	outcome [7]	Potency [8]	outcome [9]	Potency [10]	outcome [11]	Potency [12]	Potency [13]	Potency [14]	Potency [15]	Potency [16]	Potency [17]	outcome [18]	Potency [19]	Potency [20]
OCCN1C[C@H](O)[C@@H](O)[C@H](O)[C@H]1CO	inactive	inactive	inactive	inactive	inactive	inactive	inactive	inactive	inactive	inactive	inactive	inactive	inactive	inactive	inactive	inactive	inactive	inactive	–	–
OCCCCCCO	inactive	inactive	–	–	–	inactive	inactive	inactive	inactive	inactive	–	–	inactive	55.1 µM (active)	–	–	–	–	inactive	–
CC(C)N1C(=O)c2ccccc2C1=O	inactive	inactive	–	–	–	inactive	inactive	inactive	inactive	inactive	–	–	inactive	inactive	–	inactive	inactive	inactive	inactive	inactive
CCn1c(=O)c2c(nc(/C=C/c3ccc(OC)c(OC)c3)n2C)n(CC)c1=O	inactive	inactive	–	–	–	inactive	–	inactive	inactive	inactive	–	–	inactive	–	–	inactive	–	inactive	inactive	–
C=CCOc1nc(OCC=C)nc(OCC=C)n1	inactive	inactive	–	–	–	inactive	inactive	inactive	inactive	inactive	inactive	inactive	inactive	inactive	–	inactive	–	inactive	inactive	–
C=CC(=O)N1CCOCC1	inactive	inactive	–	–	–	inactive	inactive	inactive	inactive	inactive	–	–	inactive	inactive	–	inactive	–	inactive	inactive	inactive
CC(CCO)CCCC(C)(C)O (stereo not given)	inactive	inactive	–	–	–	inactive	inactive	inactive	inactive	inactive	inactive	–	inactive	inactive	–	inactive	–	–	inactive	–
CCCCCCOC(=O)c1ccccc1O	inactive	inactive	inactive	inactive	–	inactive	inactive	inactive	inactive	inactive	–	inactive	inactive	–	inactive	inactive	inactive	inactive	–	inactive
O=c1[nH]c(=O)n([C@H]2O[C@H](CO)[C@@H](O)[C@@H]2O)cc1/C=C\Br	inactive	inactive	inactive	inactive	–	inactive	inactive	inactive	inactive	inactive	–	–	inactive	inactive	inactive	inactive	inactive	–	–	–
c1cc(CN2CCCCC2)cc(OCCCNc2nc3ccccc3s2)c1	inactive	–	–	–	inactive	inactive	inactive	–	–	inactive	inactive	23.7 µM (active)	–	–	–	inactive	inactive	inactive	inactive	–
Cc1ncc(CSSCc2cnc(C)c(O)c2CO)c(CO)c1O	inactive	inactive	inactive	inactive	inactive	inactive	–	inactive	inactive	inactive	–	–	inactive	inactive	inactive	inactive	inactive	inactive	–	inactive
CCCC=O	inactive	inactive	–	–	–	inactive	inactive	inactive	inactive	inactive	inactive	–	inactive	inactive	–	inactive	–	inactive	inactive	inactive
CCO[Si](CCCN=C=O)(OCC)OCC	–	inactive	–	–	–	inactive	inactive	inactive	inactive	inactive	–	–	inactive	inactive	–	inactive	inactive	inactive	inactive	inactive
CCC(C)OC(=O)N1CCCCC1CCO (stereo not given)	inactive	inactive	–	–	–	inactive	inactive	inactive	inactive	inactive	inactive	–	inactive	inactive	–	inactive	–	inactive	inactive	inactive
COC(C(=O)O)c1ccccc1 (stereo not given)	inactive	inactive	–	–	–	inactive	–	inactive	inactive	inactive	–	–	inactive	inactive	–	inactive	–	inactive	inactive	inactive
OCC(O)[C@@H](O)[C@H](O)[C@H](O)CO[C@H]1O[C@H](CO)[C@@H](O)[C@H](O)[C@H]1O (stereo not given in full)	inactive	inactive	–	–	–	inactive	inactive	inactive	inactive	inactive	inactive	inactive	inactive	inactive	–	inactive	–	inactive	inactive	–
C1=C\CC/C=C\CC/C=C\CC/1	inactive	inactive	–	–	–	inactive	–	inactive	inactive	inactive	inactive	–	inactive	inactive	–	inactive	–	–	inactive	–
CC1(C)SC(C)(C)SC(C)(C)S1	inactive	inactive	inactive	inactive	–	inactive	–	inactive	inactive	inactive	inactive	–	inactive	inactive	inactive	inactive	inactive	inactive	–	inactive
OC1OC[C@@H](O)[C@H](O)[C@H]1O (stereo not given in full)	inactive	inactive	–	–	–	inactive	inactive	inactive	inactive	inactive	–	inactive	inactive	inactive	–	inactive	–	–	inactive	–
CSc1nc(NC2CC2)nc(NC(C)(C)C)n1	inactive	inactive	–	–	–	inactive	inactive	inactive	–	inactive	–	–	inactive	inactive	–	inactive	–	–	inactive	1.54 µM (active)
